Test in all cases: DAPPL (digital affinity profiling via proximity ligation, sequencing); 10 mM Tris-HCl pH 7.5, 50 mM NaCl, 1 mM DTT, 4% glycerol, room temperature, 30 min; GST-TFs on glutathione beads, 16-mer random dsDNA library, 0.1% formaldehyde crosslink after washing; high values mean tight binding
Assay [1] deals with T1, FLI1 (Homo sapiens, UniProt Q01543 1-452).
T1 sequence: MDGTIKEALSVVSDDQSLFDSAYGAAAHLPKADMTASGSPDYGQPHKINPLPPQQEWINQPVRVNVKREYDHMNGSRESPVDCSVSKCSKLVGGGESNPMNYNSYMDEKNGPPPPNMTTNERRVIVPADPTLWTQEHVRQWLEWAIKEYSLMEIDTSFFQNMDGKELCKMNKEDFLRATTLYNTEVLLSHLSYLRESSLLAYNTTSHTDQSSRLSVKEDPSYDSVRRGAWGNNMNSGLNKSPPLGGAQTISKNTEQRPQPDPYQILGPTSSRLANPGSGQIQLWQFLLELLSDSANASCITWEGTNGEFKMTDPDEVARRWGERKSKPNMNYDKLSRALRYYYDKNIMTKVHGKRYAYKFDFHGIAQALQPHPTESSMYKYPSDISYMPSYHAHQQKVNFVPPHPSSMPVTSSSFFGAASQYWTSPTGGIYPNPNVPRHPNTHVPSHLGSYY
Conditions: protein: recombinant; tags: N-terminal GST; dsDNA, one strand shown. The method in brief:
(§1)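 Beads coated with glutathione captured GST-fused human transcription factors that had been expressed in yeast, and the factors were then given DNA barcodes and pooled with a tag-only sample. The pools were incubated with 200 nmole of a random double-stranded 16-mer DNA library in Tris/NaCl/DTT/glycerol buffer for 30 min at room temperature, washed, crosslinked with 0.1% formaldehyde and proximity-ligated with BsaI/T4 ligase at 37 °C for 1 h. PCR amplification and Illumina NextSeq500 sequencing came last. Binding signal is each hexamer's read frequency for a factor divided by its frequency for the tag-only sample.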

For assay [2], the target named is T2, GABPA (Homo sapiens, UniProt Q06546 1-454).
T2 sequence: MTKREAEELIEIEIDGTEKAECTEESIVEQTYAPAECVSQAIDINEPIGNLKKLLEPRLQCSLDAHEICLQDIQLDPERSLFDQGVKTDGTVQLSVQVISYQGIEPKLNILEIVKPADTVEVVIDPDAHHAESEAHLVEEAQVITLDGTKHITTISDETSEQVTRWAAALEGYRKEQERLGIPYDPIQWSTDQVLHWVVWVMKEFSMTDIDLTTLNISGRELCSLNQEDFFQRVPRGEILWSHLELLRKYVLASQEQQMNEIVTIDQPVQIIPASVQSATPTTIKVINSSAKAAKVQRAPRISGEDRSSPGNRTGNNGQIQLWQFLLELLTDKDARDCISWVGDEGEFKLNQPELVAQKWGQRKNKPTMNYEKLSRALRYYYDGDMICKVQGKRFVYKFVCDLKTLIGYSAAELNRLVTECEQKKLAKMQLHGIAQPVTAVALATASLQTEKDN
Conditions: protein: recombinant; tags: N-terminal GST; dsDNA, one strand shown. The method in brief: as §1

For assay [3], the target named is ELF1 (Homo sapiens, UniProt P32519 1-619). As to conditions: protein: recombinant; tags: N-terminal GST; dsDNA, one strand shown. The method in brief: as §1
The target of assay [4] is SPI1 (Homo sapiens, UniProt P17947 1-270). Conditions: protein: recombinant; tags: N-terminal GST; dsDNA, one strand shown. The method in brief: as §1
Assay [5] concerns the target SPIB (Homo sapiens, UniProt Q01892 1-262). Conditions: protein: recombinant; tags: N-terminal GST; dsDNA, one strand shown. The method in brief: as §1
For assay [6], the target named is T3, ELK3 (Homo sapiens, UniProt P41970 1-407).
T3 sequence: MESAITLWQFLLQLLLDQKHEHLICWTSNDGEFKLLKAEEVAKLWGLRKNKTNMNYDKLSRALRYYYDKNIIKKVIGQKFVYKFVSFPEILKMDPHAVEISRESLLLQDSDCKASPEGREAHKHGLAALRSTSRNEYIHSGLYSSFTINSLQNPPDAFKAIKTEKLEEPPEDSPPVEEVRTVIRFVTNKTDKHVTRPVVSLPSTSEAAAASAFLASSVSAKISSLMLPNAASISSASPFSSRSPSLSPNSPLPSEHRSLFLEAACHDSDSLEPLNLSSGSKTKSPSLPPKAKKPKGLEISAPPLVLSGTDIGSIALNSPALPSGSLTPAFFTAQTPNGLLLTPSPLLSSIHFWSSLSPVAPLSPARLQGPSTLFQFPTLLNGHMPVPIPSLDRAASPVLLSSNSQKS
As to conditions: protein: recombinant; tags: N-terminal GST; dsDNA, one strand shown. The method in brief: as §1

For assay [7], the target named is ETV5 (Homo sapiens, UniProt P41161 1-510). Conditions: protein: recombinant; tags: N-terminal GST; dsDNA, one strand shown. Put shortly:
as §1

Assay [8] deals with HSF1 (Homo sapiens, UniProt Q00613 1-529). Conditions: protein: recombinant; tags: N-terminal GST; chain copies: 3; dsDNA, one strand shown. Put shortly: as §1
Assay [9] concerns the target T4, SPIC (Homo sapiens, UniProt Q8N5J4 1-248).
T4 sequence: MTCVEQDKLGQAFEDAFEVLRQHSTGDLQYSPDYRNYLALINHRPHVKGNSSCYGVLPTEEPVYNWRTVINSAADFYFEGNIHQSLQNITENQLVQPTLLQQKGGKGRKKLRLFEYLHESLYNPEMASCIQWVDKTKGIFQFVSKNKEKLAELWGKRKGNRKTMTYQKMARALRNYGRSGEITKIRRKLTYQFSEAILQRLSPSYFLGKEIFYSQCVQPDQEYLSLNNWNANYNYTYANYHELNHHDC
Conditions: protein: recombinant; tags: N-terminal GST; dsDNA, one strand shown. Put shortly:
as §1

The target of assay [10] is ELF4 (Homo sapiens, UniProt Q99607 1-663). As to conditions: protein: recombinant; tags: N-terminal GST; dsDNA, one strand shown. Put shortly: as §1
The target in assay [11] is T5, ETV2 (Homo sapiens, UniProt O00321 1-342).
T5 sequence: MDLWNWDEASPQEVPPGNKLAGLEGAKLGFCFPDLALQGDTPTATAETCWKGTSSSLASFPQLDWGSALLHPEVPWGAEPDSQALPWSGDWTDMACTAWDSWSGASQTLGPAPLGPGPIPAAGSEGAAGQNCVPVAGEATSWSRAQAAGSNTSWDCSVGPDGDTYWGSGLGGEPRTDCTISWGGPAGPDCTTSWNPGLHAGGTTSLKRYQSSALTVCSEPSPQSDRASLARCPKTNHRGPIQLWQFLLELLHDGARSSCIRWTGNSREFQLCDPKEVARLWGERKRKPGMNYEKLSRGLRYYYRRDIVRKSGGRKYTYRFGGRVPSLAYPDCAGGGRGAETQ
As to conditions: protein: recombinant; tags: N-terminal GST; dsDNA, one strand shown. The method in brief: as §1

Assay [12] addresses T6, ELF3 (Homo sapiens, UniProt P78545 1-371).
T6 sequence: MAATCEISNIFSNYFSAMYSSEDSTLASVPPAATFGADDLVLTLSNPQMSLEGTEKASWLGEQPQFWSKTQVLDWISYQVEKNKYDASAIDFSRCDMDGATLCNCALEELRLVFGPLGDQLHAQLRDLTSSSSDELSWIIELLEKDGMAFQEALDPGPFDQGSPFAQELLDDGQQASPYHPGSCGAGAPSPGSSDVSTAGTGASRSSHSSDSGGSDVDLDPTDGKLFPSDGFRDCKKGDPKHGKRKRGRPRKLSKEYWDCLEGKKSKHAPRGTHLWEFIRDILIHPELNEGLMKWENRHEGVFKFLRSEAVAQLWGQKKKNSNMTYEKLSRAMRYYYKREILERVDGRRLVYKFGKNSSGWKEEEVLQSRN
As to conditions: protein: recombinant; tags: N-terminal GST; dsDNA, one strand shown. Put shortly: as §1

The target in assay [13] is CRX (Homo sapiens, UniProt O43186 1-299). As to conditions: protein: recombinant; tags: N-terminal GST; dsDNA, one strand shown. Put shortly: as §1
In assay [14] the target is T7, ELK1 (Homo sapiens, UniProt P19419 1-428).
T7 sequence: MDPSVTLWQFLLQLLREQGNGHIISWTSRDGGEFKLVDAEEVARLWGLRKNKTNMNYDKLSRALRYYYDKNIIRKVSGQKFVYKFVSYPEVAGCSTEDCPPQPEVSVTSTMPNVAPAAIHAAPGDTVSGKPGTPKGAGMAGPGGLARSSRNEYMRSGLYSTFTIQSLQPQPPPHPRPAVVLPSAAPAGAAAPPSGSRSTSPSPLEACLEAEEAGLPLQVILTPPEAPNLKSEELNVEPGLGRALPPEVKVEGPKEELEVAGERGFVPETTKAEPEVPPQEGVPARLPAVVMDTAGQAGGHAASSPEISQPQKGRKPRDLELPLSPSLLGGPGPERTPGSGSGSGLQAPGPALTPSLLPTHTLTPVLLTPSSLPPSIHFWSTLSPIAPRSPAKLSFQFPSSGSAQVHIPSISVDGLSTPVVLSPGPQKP
As to conditions: protein: recombinant; tags: N-terminal GST; dsDNA, one strand shown. Put shortly:
as §1

Assay [15] has as its target T8, ERG (Homo sapiens, UniProt P11308 1-479).
T8 sequence: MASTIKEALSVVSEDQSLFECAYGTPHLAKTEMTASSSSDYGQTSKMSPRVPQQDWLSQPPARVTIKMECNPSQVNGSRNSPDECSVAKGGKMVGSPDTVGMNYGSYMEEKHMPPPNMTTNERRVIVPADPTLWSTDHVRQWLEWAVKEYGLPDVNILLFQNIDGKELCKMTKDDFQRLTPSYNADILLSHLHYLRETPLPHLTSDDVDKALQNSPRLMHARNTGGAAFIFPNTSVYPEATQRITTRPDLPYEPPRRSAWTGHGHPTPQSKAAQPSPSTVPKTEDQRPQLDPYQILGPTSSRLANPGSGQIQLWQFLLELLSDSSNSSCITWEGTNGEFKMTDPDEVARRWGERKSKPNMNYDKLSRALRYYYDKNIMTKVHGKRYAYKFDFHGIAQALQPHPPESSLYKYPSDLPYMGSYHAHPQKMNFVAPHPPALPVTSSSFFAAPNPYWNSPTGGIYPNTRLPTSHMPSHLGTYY
Conditions: protein: recombinant; tags: N-terminal GST; dsDNA, one strand shown. Put shortly: as §1

The target in assay [16] is T9, EHF (Homo sapiens, UniProt Q9NZC4 1-300).
T9 sequence: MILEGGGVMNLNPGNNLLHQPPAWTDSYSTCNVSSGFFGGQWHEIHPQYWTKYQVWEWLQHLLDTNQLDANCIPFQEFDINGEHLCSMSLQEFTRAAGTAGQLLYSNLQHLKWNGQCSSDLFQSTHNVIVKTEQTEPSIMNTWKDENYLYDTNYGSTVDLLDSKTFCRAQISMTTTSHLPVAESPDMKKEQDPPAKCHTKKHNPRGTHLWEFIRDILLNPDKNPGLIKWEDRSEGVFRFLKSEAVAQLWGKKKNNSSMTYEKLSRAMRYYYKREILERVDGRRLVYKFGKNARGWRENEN
As to conditions: protein: recombinant; tags: N-terminal GST; dsDNA, one strand shown. Put shortly:
as §1

Assay [17] concerns the target T10, FEV (Homo sapiens, UniProt Q99581 1-238).
T10 sequence: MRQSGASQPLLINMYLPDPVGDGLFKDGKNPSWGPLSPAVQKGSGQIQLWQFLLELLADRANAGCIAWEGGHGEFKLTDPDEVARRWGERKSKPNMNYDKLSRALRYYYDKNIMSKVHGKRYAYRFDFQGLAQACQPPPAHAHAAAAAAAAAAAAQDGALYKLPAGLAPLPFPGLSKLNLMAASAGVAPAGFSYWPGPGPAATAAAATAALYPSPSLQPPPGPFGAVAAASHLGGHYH
As to conditions: protein: recombinant; tags: N-terminal GST; dsDNA, one strand shown. The method in brief:
as §1

Assay [18] addresses ETV1 (Homo sapiens, UniProt P50549 1-477). Conditions: protein: recombinant; tags: N-terminal GST; dsDNA, one strand shown. Put shortly: as §1

This note sets out measurements from publication PMC7862700, “An all-to-all approach to the identification of sequence-specific readers for epigenetic DNA modifications on cytosine”.

SPIB, sequence (Q01892 whole entry): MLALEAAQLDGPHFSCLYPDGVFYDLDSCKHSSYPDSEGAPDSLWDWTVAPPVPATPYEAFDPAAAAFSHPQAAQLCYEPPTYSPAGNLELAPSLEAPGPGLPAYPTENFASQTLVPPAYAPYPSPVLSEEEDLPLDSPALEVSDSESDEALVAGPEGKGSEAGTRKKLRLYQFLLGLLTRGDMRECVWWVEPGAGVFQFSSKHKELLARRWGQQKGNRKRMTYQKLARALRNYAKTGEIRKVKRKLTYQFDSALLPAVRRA
ELF4, sequence (Q99607 whole entry): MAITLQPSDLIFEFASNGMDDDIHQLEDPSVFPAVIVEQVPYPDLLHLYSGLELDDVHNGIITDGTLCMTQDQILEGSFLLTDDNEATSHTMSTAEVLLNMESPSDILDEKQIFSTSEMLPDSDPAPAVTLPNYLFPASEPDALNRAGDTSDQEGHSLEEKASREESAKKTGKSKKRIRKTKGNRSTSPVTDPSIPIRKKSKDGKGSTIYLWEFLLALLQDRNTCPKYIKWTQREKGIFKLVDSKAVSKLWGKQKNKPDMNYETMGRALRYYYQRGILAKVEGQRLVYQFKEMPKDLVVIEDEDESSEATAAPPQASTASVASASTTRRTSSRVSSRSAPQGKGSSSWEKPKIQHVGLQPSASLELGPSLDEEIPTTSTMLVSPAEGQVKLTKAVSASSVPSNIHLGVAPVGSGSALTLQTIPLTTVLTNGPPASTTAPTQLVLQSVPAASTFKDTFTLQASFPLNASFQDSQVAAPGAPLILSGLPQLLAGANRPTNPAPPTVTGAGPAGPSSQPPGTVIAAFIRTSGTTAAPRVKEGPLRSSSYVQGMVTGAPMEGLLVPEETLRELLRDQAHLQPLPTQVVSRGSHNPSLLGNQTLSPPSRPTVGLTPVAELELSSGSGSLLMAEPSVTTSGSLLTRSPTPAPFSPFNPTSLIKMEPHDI
ETV5, sequence (P41161 whole entry): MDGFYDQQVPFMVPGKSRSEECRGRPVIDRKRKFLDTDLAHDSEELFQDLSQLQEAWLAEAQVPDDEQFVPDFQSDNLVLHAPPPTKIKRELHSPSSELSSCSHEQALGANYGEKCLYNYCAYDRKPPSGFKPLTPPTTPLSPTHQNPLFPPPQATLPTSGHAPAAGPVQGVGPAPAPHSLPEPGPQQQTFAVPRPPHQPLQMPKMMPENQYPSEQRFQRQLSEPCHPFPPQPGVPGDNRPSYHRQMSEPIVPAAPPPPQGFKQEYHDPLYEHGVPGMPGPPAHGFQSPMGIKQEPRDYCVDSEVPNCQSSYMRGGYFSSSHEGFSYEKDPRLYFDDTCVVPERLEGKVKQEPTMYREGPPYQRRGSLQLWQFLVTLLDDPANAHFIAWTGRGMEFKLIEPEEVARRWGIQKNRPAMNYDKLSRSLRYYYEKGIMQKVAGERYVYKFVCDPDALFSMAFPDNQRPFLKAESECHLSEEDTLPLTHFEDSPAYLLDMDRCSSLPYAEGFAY
HSF1, sequence (Q00613 whole entry): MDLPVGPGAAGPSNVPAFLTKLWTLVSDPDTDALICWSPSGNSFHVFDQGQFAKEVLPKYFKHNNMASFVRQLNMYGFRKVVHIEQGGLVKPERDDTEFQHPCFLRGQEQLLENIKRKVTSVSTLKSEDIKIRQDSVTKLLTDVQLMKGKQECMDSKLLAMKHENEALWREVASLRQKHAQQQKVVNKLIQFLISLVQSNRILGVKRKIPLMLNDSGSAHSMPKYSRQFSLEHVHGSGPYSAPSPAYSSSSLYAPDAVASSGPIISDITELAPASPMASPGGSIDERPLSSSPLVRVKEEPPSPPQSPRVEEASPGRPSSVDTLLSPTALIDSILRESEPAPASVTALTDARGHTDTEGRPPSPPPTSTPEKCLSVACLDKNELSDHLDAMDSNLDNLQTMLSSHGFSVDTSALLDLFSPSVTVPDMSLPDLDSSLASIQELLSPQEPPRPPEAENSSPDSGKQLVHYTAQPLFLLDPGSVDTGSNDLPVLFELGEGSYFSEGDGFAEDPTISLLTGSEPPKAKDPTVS
CRX, sequence (O43186 whole entry): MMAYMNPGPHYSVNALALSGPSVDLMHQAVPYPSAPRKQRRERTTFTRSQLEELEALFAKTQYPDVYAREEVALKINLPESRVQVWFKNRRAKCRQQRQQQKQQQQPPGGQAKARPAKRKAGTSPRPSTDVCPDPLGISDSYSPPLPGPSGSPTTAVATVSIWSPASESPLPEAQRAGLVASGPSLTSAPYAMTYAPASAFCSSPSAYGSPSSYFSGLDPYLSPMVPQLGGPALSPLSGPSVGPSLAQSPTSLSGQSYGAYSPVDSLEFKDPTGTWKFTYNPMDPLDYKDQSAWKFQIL
ELF1, sequence (P32519 whole entry): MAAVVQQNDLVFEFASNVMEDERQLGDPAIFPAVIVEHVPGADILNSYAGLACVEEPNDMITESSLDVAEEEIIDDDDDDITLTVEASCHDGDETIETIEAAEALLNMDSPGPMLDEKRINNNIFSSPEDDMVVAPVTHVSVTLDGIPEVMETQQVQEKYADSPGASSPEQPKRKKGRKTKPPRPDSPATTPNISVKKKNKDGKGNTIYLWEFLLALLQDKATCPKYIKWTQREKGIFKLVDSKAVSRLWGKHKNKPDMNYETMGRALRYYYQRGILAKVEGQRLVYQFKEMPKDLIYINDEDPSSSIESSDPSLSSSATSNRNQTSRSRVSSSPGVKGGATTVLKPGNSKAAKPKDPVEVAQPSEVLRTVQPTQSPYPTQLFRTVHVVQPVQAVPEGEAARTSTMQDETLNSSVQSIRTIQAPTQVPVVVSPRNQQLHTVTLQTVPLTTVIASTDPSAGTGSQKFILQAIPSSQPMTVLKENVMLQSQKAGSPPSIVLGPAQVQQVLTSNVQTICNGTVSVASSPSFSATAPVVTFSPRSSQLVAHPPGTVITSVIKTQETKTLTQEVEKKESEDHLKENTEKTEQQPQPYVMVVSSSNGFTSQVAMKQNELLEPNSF
ETV1, sequence (P50549 whole entry): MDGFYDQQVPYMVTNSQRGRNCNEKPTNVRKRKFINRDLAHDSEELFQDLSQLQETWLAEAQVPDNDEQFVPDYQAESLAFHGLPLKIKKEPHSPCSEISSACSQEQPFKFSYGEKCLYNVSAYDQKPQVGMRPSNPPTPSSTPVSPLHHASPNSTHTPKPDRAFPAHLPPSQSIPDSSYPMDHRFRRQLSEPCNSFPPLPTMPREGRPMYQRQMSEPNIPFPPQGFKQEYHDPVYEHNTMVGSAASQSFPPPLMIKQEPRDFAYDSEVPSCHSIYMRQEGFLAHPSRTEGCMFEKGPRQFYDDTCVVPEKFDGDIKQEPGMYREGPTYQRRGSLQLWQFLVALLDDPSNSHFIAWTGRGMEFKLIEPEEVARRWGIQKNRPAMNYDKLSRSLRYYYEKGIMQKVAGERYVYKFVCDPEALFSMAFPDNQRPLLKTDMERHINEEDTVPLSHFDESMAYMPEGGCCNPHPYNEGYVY

Take TTTAGT: the binding signal was 1.13 fold enrichment (6-mer frequency, TF over GST control) in assay [1]; 1.11 fold enrichment (6-mer frequency, TF over GST control) in assay [2]; 1.11 fold enrichment (6-mer frequency, TF over GST control) in [3]; 1.07 fold enrichment (6-mer frequency, TF over GST control) in assay [4]; 1.12 fold enrichment (6-mer frequency, TF over GST control) in [5]; 1.11 fold enrichment (6-mer frequency, TF over GST control) in assay [6]. The binding signal was 1.04 fold enrichment (6-mer frequency, TF over GST control) in assay [7]; 1.2 fold enrichment (6-mer frequency, TF over GST control) in assay [8]; 1.15 fold enrichment (6-mer frequency, TF over GST control) in assay [9]; 1.04 fold enrichment (6-mer frequency, TF over GST control) in assay [10]; 1.23 fold enrichment (6-mer frequency, TF over GST control) in assay [11]; 1.04 fold enrichment (6-mer frequency, TF over GST control) in [12]. Further, the binding signal in assay [13] was 1.55 fold enrichment (6-mer frequency, TF over GST control).

Turning to AAATCG, the binding signal was 1.03 fold enrichment (6-mer frequency, TF over GST control) in assay [1]; 1.01 fold enrichment (6-mer frequency, TF over GST control) in assay [14]; 1.06 fold enrichment (6-mer frequency, TF over GST control) in assay [15]; 1.03 fold enrichment (6-mer frequency, TF over GST control) in assay [16]; 1.01 fold enrichment (6-mer frequency, TF over GST control) in assay [4]; 1.04 fold enrichment (6-mer frequency, TF over GST control) in assay [5]. Besides, the binding signal in [6] is 1.04 fold enrichment (6-mer frequency, TF over GST control); in [17] it was 1 fold enrichment (6-mer frequency, TF over GST control); in assay [7], 1.04 fold enrichment (6-mer frequency, TF over GST control); in assay [8], 1.18 fold enrichment (6-mer frequency, TF over GST control); in assay [9], 1 fold enrichment (6-mer frequency, TF over GST control); in [10], 1.11 fold enrichment (6-mer frequency, TF over GST control). In addition, the binding signal was 1.03 fold enrichment (6-mer frequency, TF over GST control) in [12]; 1.26 fold enrichment (6-mer frequency, TF over GST control) in assay [13]; 1.05 fold enrichment (6-mer frequency, TF over GST control) in [18].
